From PubChem BioAssay come the findings set out here.

The structures appear in SMILES notation. Active and inactive are the calls of the source.

Assay [1] deals with Albumin (Bos taurus) (UniProt P02769). Briefly: compounds binding labelled BSA control protein – biochemical, small-molecule microarray, Alexa647 label, 635/667 nm fluorescence, artefact control for SMM control protein annotation, profiling panel (AID 1118).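 Note: score merges 667 nm emission intensity and signal-to-noise per printed compound spot.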 As to conditions: BSA-A647 binding, fluorescence 635 nm, higher = more signal.
The nature of assay [2]: probe aXIP binding to arrayed compounds – biochemical, NeuroSMM set, 635/667 nm fluorescence, primary screen (AID 1119).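 Note: probe is the protein aXip251-270 applied at 1 µg/mL to compound-printed slides; binding of probe to printed compounds measured as 667 nm fluorescence plus signal to noise.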 As to conditions: small-molecule microarray, higher = more signal, called active from +8 up or from −8 down.
The nature of assay [3]: probe aNOTCH3 binding on compound microarray – biochemical, small-molecule microarray, 635/667 nm fluorescence, primary screen (AID 1120).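 Note: probe is a biotin-tagged antibody raised against NOTCH3 rather than NOTCH3 protein; score merges spot fluorescence near 667 nm with spot signal to noise.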 As to conditions: higher = more signal.
Assay [4] can be described thus: probe aNOTCH2 binding on compound microarray – biochemical, small-molecule microarray, 635/667 nm fluorescence, primary screen (AID 1121).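 Note: score merges feature fluorescence read at 667 nm with its signal to noise.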 The note with it: higher = more signal.
Assay [5] deals with Carbonic anhydrase 2 (Homo sapiens) (UniProt P00918). Briefly: compounds binding carbonic anhydrase 2 – biochemical, small-molecule microarray, Alexa647-labelled CAII, profiling panel (AID 1122). As to conditions: CAII-A647 binding fluorescence, higher = more signal.
Assay [6] can be described thus: COS7 lysate on small-molecule microarray, probe aHis, 635 nm (AID 1123).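 Note: z-score combines 667nm fluorescence intensity with signal-to-noise per printed compound spot.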 The note with it: COS7 cell lysate, fluorescence, higher = more signal.
Assay [7] can be described thus: probe aLAP1 signal on lysate-treated microarray – cell lysate, small-molecule microarray, COS7 lysate, primary screen (AID 1124).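 Note: lysate comes from COS7 cells expressing LAP1 and is applied at 0.3 µg/mL; score merges spot fluorescence near 667 nm with signal-to-noise over triplicate slides.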 As to conditions: probe aLAP1, fluorescence, higher = more signal.
Assay [8] concerns Sam68 (KHDRBS1). As to the kind of experiment: compounds binding KHDRBS1 protein – biochemical, small-molecule microarray, 635 nm fluorescence, primary screen (AID 1125).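 Note: score merges 667 nm channel intensity with signal to noise over triplicate slides.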 As to conditions: higher = more signal.
The test system of assay [9] is Chordin-like protein 2 (CHRDL2). As to the kind of experiment: compounds binding chordin-like 2 – biochemical, small-molecule microarray, 635 nm fluorescence, primary screen (AID 1126).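 Note: printed compound slides probed with Chrdl2 protein at 4 µg/mL for 1 h at 4 C; score merges 667 nm emission intensity with signal to noise over three replicate slides.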 The note with it: fluorescence 635 nm, higher = more signal.
Assay [10] concerns the target Concanavalin-A (Canavalia ensiformis) (UniProt P02866). Briefly: compounds binding concanavalin A lectin – biochemical, small-molecule microarray, Alexa647 label, 635 nm, artefact control for SMM control protein annotation, primary screen (AID 1127).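 Note: z combines 667 nm emission intensity with signal-to-noise across three replicate slides.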 The note with it: ConA-A647 binding fluorescence, higher = more signal.

Sequence of Concanavalin-A (Canavalia ensiformis) (P02866 whole entry, looked up): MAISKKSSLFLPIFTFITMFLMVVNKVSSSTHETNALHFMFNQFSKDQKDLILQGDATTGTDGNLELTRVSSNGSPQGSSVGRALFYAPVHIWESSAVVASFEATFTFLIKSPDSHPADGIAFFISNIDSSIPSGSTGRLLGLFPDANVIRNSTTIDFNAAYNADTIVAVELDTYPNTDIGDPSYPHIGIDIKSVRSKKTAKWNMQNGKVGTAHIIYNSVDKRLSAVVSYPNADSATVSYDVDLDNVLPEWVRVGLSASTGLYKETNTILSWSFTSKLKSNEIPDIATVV
Sequence of Albumin (Bos taurus) (P02769 whole entry, looked up): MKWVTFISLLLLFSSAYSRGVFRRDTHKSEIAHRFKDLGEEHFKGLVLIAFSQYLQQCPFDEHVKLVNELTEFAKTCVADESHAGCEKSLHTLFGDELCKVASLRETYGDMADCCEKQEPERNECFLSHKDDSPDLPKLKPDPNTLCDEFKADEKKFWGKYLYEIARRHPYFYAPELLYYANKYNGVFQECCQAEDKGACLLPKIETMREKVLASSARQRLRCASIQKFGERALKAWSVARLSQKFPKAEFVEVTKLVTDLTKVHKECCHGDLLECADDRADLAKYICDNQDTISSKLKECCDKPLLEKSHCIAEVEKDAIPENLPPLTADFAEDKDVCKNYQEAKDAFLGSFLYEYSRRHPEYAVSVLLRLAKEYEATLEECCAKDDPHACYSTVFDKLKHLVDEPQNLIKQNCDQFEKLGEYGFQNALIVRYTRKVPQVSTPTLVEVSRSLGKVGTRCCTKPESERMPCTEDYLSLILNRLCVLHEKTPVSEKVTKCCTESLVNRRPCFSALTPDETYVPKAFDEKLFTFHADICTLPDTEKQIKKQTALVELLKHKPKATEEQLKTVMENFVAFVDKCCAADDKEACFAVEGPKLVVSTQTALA

For the compound `O=C1OCCC/C=C\[C@H]2OC34C=CCN(CCN5CCOCC5)C(=O)[C@H]3N(CCCCCCO)C(=O)[C@@H]4C12` (stereo not given in full), the composite z-score in [1] is 0.719; in assay [3], -0.0947; in assay [4] it was -0.144; in assay [5], 0.867; in [6], 0.817; in assay [7], 1.57. In addition, the composite z-score is 0.184 in assay [8], -0.394 in [9] and -0.324 in [10]. In [2], the composite Z-score is 1.02 (inactive).

Turning to `CN(C)C(=O)[C@]1(CCS(=O)(=O)c2ccccc2)N=C(c2ccc(OCCCO)cc2)O[C@@H]1c1ccccc1N=[N+]=[N-]`, the composite z-score worked out at 0.963 in [1]; 0.545 in assay [3]; 0.111 in assay [4]; 0.689 in assay [5]; 2.93 in assay [6]; 0.108 in [7]. The composite z-score in assay [8] was determined as 1.29; in assay [9], 0.555; in [10], 1.16. In assay [2], the composite Z-score was -0.0275 (inactive).

Regarding `CCCNC(=O)[C@@H]1c2ccccc2C(=O)N(C(C)C)[C@H]1c1ccc(CO)cc1`, the composite z-score was -0.342 in assay [1]; -0.0728 in assay [3]; -0.0567 in assay [4]; 0.322 in [5]; 0.113 in assay [6]; 0.784 in [7]. Besides, the composite z-score in [8] was 0.437; in assay [9] it was -0.605; in assay [10], 0.208. For the same compound, the composite Z-score in [2] is 0.251 (inactive).

Consider `COC(=O)[C@@]1(Cc2ccc(OC)cc2)[C@H]2c3cc(C(=O)N4CCCC4)n(Cc4cccc5ccccc45)c3C[C@H]2CN1C(=O)c1ccccc1`, for which the composite z-score in assay [1] turned out to be 1.02; in assay [3] it was 0.137; in assay [4] it was 0.377; in assay [5] it was 0.757; in assay [6], 2.55; in assay [7], 0.592. The values for the composite z-score in assay [8], in assay [9] and in assay [10] were 0.462, -0.133 and 0.686, respectively. Moreover, the composite Z-score in assay [2] is -0.115 (inactive).

With `CCCCC=C[C@@H](NC(=O)c1ccc(-c2ccccc2)cc1)c1ccccc1`, the composite z-score came to 0.43 in assay [1]; 0.112 in [3]; 0.0065 in assay [4]; 0.641 in assay [5]; 1.08 in assay [6]; 1.01 in assay [7]. Moreover, the figures for the composite z-score in assay [8], in assay [9] and in [10] were 1.07, -0.309 and 0.933, respectively. The composite Z-score in [2] is 0.516 (inactive).

For `C=C(CCCC)/C(=C/C[C@@H](OC(=O)c1ccncc1)c1ccccc1OCCO)c1cnc2ccccc2c1`, the composite z-score was 0.459 in [1]; 0.28 in [3]; -0.105 in assay [4]; 0.719 in [5]; 0.457 in [6]; 0.603 in assay [7]. Further, the composite z-score in assay [8] is 1.3; in assay [9], 0.924; in assay [10], 1.07. The composite Z-score in assay [2] was -0.869 (inactive).

As to `CC(C)(C)OC(=O)CC[C@]1(C(=O)NCC(O)CO)N=C(c2ccc(OCCCO)cc2)O[C@H]1c1ccccc1` (stereo not given in full), the composite z-score was 0.902 in assay [1]; -0.0678 in assay [3]; -0.0843 in assay [4]; 0.873 in assay [5]; 3.11 in [6]; 0.0605 in assay [7]. The composite z-score in assay [8] was 0.723; in assay [9], -0.852; in [10], -0.137. Moreover, the composite Z-score in assay [2] is 0.561 (inactive).

As to `COC(=O)c1c2oc(c1C(=O)OC)C(=O)N(C)Cc1cn(nn1)C[C@H](Cc1ccccc1)NC(=O)N[C@H](CO)CC2`, the composite z-score in assay [1] was -0.56; in [3], -0.155; in assay [4] it was -0.18; in [5] it was -0.41; in assay [6] it was -0.69; in assay [7], -0.161. Moreover, the composite z-score is -0.947 in assay [8], -0.516 in assay [9] and -1.17 in assay [10]. Moreover, the composite Z-score in assay [2] was -0.2 (inactive).

Turning to `CC(C)[Si](C#CCCCC#N)(O[C@H](c1ccccc1)c1cn([C@H](CO)Cc2ccccc2)nn1)C(C)C`, the composite z-score in assay [1] was 0.992; in assay [3], -0.15; in [4], -0.161; in assay [5] it was 0.456; in assay [6] it was 0.605; in assay [7] it was 0.936. The composite z-score in assay [8] was 1.11; in [9], -0.006; in assay [10], 1.16. Moreover, the composite Z-score in assay [2] was 0.727 (inactive).

On to `COCCOC(=O)N1C(=O)[C@@]2(c3ccccc31)[C@H](C(=O)N1CCN(c3ncccn3)CC1)[C@H]1C(=O)O[C@H](c3ccccc3)[C@H](c3ccccc3)N1[C@@H]2c1ccc(O)cc1`, for which the composite z-score in assay [1] is 0.303; in assay [3], -0.273; in assay [4] it was -0.237; in [5] it was 0.597; in assay [6], 1.15; in assay [7], 0.421. Also, the results for the composite z-score in assay [8], in assay [9] and in [10] were 1.02, 0.271 and 1.1, respectively. Further, in assay [2], the composite Z-score is -0.197 (inactive).

Regarding `COc1ccc(NC(=O)O[C@H]2[C@H](OC(=O)Nc3ccccc3)[C@@H](OC(=O)Nc3ccccc3)[C@@H](OC)O[C@@H]2CO)cc1`, the composite z-score in assay [1] is 0.137; in assay [3], -0.0003; in [4], -0.0878; in assay [5], 0.761; in assay [6], 2.8; in [7], 0.624. The composite z-score is 1.29 in assay [8], 0.402 in assay [9] and 1.13 in assay [10]. In assay [2], the composite Z-score was -0.275 (inactive).

`COC(=O)c1ccc([C@H](NC(=O)c2ccco2)[C@]2(C)C[C@H]2C2CCCCC2)cc1`: the composite z-score in assay [1] was 0.678; in assay [3], 0.0179; in assay [4], -0.0391; in [5] it was -0.227; in assay [6] it was 1.43; in assay [7], -0.164. For the same compound, the composite z-score in assay [8] is -0.552; in assay [9] it was -1.17; in assay [10] it was 0.208. For the same compound, the composite Z-score in [2] was 0.0201 (inactive).
